# Measles CPE: protection of cells from measles virus. 1.5% of 140,000 active. protection (pct of control), % at 4 µM. Measles virus-infected cells, CPE protection, absorbance. AID 841; in the data active = protection mostly above about 24%, no sharp cut-off; inactive = mostly below about 26%
# MT1-MMP txn act: activates MT1-MMP transcription; HT1080 MT1-MMP promoter luciferase reporter, luminescence, overnight; hits give high values; activation factor at 10 µM; 0.16% of 86,000 active; AID 750;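 active = activation factor of at least 2 for MT1-MMP transcription at 10 µM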
# PostGolgi ctrl: yeast control strain growth, post-Golgi counter-screen | efflux-deficient yeast background strain, growth absorbance A615, 16 h | inhibition, % at 10 µM | 5% of 98,000 active | AID 738
# PostGolgi yeast: growth inhibition of a yeast mutant, post-Golgi transport screen; post-Golgi transport phenotypic cell assay; inhibition, % at 10 µM; 0.9% of 98,000 active; AID 739;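 also: yeast cells grown in 1536-well plates; yeast grown about 18 h at 30C before absorbance read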
# The depositor's hits bear a star; / = not tested or not shown. This is a sample that favours compounds with a hit; in the whole collection about 5.3% have one here. Rule as the data show it, unless noted: active = inhibition above about 30%; inactive = the rest.
SMILES,Measles CPE,MT1-MMP txn act,PostGolgi ctrl,PostGolgi yeast
C=CCN1C(=O)C(Cc2ccccc2)S/C1=N/N=C/c1cccs1 (configuration not stated),10,1.2,38*,-7
CC(C)c1ccc(NC(=O)COc2ccc(F)cc2C(=O)c2cnn(-c3ccccc3)c2)cc1,0,/,/,/
O=c1oc2ccccc2c(O)c1CN1CCCCC1,17,1.2,30*,6
CCN(c1cccc(C)c1)c1nc2ccsc2c(=O)s1,14,/,29,-4
O=C(Cn1ncc2c1-c1ccccc1OC2)N(Cc1ccco1)C1CCCCC1,18,1,32*,1
CCOC(=O)c1sc(=S)n(-c2ccccc2OC)c1N,14,1.1,5,5
O=C(CN1CCCCCC1)N/N=C/c1cccc(Cl)c1Cl,11,/,/,/
O=C(CCCSc1nc2ccccc2[nH]1)N1CCN(c2ccc([N+](=O)[O-])cc2)CC1,4,/,32*,-4
CN1c2ccccc2C(O)=C(C(=S)Nc2ccc(F)c(Cl)c2)S1(=O)=O,41*,/,20,17
COc1cccc(-c2nc(-c3ccc(NC(=O)c4ccncc4)cc3)no2)c1,38,1.1,1,-2
N#Cc1cc2c(nc1SCc1cccnc1)CCCCC2,8,1.2,63*,44*
Cc1ccc(NC(=O)c2cc(S(=O)(=O)c3ccccc3)ccc2Cl)cc1,3,/,16,-4
Cc1cc(NC(=O)COc2ccc(N(C)S(=O)(=O)c3ccccc3)cc2)no1,64*,1.2,-1,-9
CS(=O)(=O)N1CCN(C(=O)c2csc3ccccc23)CC1,61*,1.2,-1,10
CCOC(=O)c1c(C)oc2c1c(C(c1cccnc1)N1CCN(C)CC1)c(O)c1ccccc12 (configuration not stated),/,1.7,/,/
O=C(CSc1nnc(Nc2ccccc2)s1)NN1C(=O)NC2(CCCCC2)C1=O,14,/,/,/
O=C(NCc1ccccc1)c1ccc(C(=O)N(C2CCCCC2)C2CCCCC2)cc1,25,/,52*,8
Cc1cccc(Cn2c(N3CCc4ccccc4C3)nc3c2c(=O)[nH]c(=O)n3C)c1,6,/,10,2
O=C1c2cccc3cccc(c23)C(=O)N1CCN1CCN(CC(O)COc2ccc3ccccc3c2)CC1 (configuration not stated),57*,/,/,/
CCCc1ccc(Oc2cn[nH]c2-c2ccc(O)cc2O)cc1,11,1.2,99*,97*
CCOc1ccccc1CNC(=O)c1cc2oc3ccccc3c2n1C,77*,1.2,18,1
CC(C)(C)NS(=O)(=O)c1ccc(OCC(=O)NCCC2=CCCCC2)cc1,21,1,-8,-2
Cc1c([N+](=O)[O-])cc(C(=O)Nc2ccc(Cc3ccncc3)cc2)cc1[N+](=O)[O-],5,/,/,/
O=C(Oc1nsnc1N1CCOCC1)N(c1ccccc1)c1ccccc1,7,1.2,30*,15
CCOc1c(Br)cc(C2NS(=O)(=O)N=C3CCCCCN32)cc1OC (configuration not stated),10,1,10,12
SMILES,Measles CPE,MT1-MMP txn act,PostGolgi ctrl,PostGolgi yeast
CCCCNC(=O)COC(=O)c1ccc(NS(=O)(=O)c2ccc3c(c2)OCCO3)cc1,13,/,25,19
COC(=O)[C@@H](NC(=O)Nc1ccc(C(C)=O)cc1)C(C)C,104*,1.3,0,4
O=C(CN1CCN(c2ccc(F)cc2)CC1)Nc1cc(C(F)(F)F)ccc1Cl,2,1,48*,-4
NC(=O)Cc1ccc(Nc2nnc(-c3ccccc3)c3ccccc23)cc1,11,/,/,/
CS(=O)(=O)N1CCN(c2ccccc2NC(=O)c2ccc(Br)o2)CC1,10,1.1,42*,3
CC1CCCC(C)N1CC(C)(C)NS(=O)(=O)c1ccc(Cl)cc1 (configuration not stated),7,/,5,4
Cc1ccc(S(=O)(=O)N2CCN(CC(=O)NC3CCCc4ccccc43)CC2)c(C)c1 (configuration not stated),22,/,33*,0
Cc1ccc(OCC(=O)N2CC3(C)CC2CC(C)(C)C3)cc1 (configuration not stated),6,1.3,/,/
Cc1ccc(S(=O)(=O)N2CCC(C(=O)NNS(=O)(=O)c3ccc(Cl)cc3)CC2)cc1,7,/,-1,-8
Cc1ccc(C)c(NC(=O)C(Sc2nnc(-c3cccs3)o2)c2ccccc2)c1 (configuration not stated),9,/,/,/
COc1ccc(N2CCN(C(c3cccs3)C(C)NS(=O)(=O)c3ccccc3)CC2)cc1 (configuration not stated),11,1.3,39*,3
CCc1nnc(N2CCN(c3ncnc4c3oc3ccccc34)CC2)s1,14,1.2,2,5
CC1=CCC(C(=O)N/N=C/c2cccs2)C(c2ccc(F)cc2)C1 (configuration not stated),7,1.1,45*,3

# Screening data from PubChem.
